“And” between values parts separate entries of the source, which are not always exact repeats. Equal entries are not always repeated. The source made the active and inactive calls. How the source made its calls: active means hit-call score of the fitted dose curve at least 0.9, where 1 is the maximum; inconclusive means response in the unintended direction; inactive means score below 0.9.
What follows are compounds tested on SERPINA7 (gene 6906) (assay: CCTE_GLTED_hTBG: CCTE's human Thyroxine-binding Globulin (TBG) Inhibition Assay, Great Lakes Toxicology and Ecology Division (GLTED) Lab (AID 2284343);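 further: active chemicals lower fluorescence versus DMSO baseline by displacing probe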).
Method: CCTE_GLTED_hTBG is a cell-free, single-readout assay designed to test the chemicals' ability to displace T4 from the human thyroxine-binding globulin (TBG) protein. TBG is incubated in presence of test chemical for 2 hours during which disrupting chemicals displace ANSA from the TBG protein. Results read fluorescence at 380 excitation and 475 emission.CCTE_GLTED_hTBG is the assay component measured from the CCTE_GLTED_hTBG assay. It is designed to make measurements of fluorescent polarization, using a form of binding reporter, as detected with Fluorescence signals by Fluorescence technology.Data from the assay component CCTE_GLTED_hTBG was analyzed at the assay endpoint CCTE_GLTED_hTBG in the positive analysis fitting direction relative to DMSO as the negative control and baseline of activity. Using a type of binding reporter, loss-of-signal activity can be used to understand a chemical's ability to displace T4 from thyroxine-binding globulin. To generalize the intended target to other relatable targets, this assay endpoint is annotated to the 'transporter' intended target family, where the subfamily is 'hormone carrier protein'.
Human transthyretin (TTR) assay, developed at Great Lakes Toxicology and Ecology Division (GLTED) within the EPA's Center for Computational Toxicology and Exposure (CCTE), is designed to test the chemicals' ability to displace T4 from the TTR protein. TTR (0.5uM) is incubated in presence of test chemical for 2 hours during which disrupting chemicals displace ANSA from the TTR protein. Results read fluorescence at 380 excitation and 475 emission.
In the case of `COP(=S)(OC)Oc1ccc(Sc2ccc(OP(=S)(OC)OC)cc2)cc1`, the AC50 is reported as 2.89 µM (active).
`Oc1ccc(-c2ccccc2)cc1` was tested, and the AC50 was 31.2 µM (active).
For `COP(=O)(OC)O/C(=C\Cl)c1cc(Cl)c(Cl)cc1Cl`, the AC50 was 10.1 µM (active).
`CCOP(=S)(OCC)Oc1nc(Cl)c(Cl)cc1Cl` was tested, and the AC50 was 18.6 µM (active).
`C[C@H]1CCCC(=O)CCC/C=C/c2cc(O)cc(O)c2C(=O)O1` was tested, and the AC50 was 50 µM (active).
`O=C1C2(Cl)C3(Cl)C4(Cl)C(Cl)(Cl)C5(Cl)C3(Cl)C1(Cl)C5(Cl)C24Cl` (stereo not drawn) was tested, and the outcome was “inactive”.
In the case of `O=[N+]([O-])c1ccc(O)c([N+](=O)[O-])c1`, the AC50 is reported as 21.9 µM (active).
`ClC1(Cl)C2(Cl)C3(Cl)C4(Cl)C(Cl)(Cl)C5(Cl)C3(Cl)C1(Cl)C5(Cl)C24Cl` (stereo not drawn) was tested, and the outcome was “inactive”.
For `CC(C)c1cccc(C(C)C)c1O`, the AC50 was 44.1 µM (active).
For `O=C1C(Cl)=C(Cl)C(=O)c2ccccc21`, the AC50 was 43.7 µM (active).
With `O=C(Cc1ccccc1)c1ccccc1` the AC50 was 10 µM (active).
With `COc1cc(-c2ccc(N)c(OC)c2)ccc1N` the AC50 was 19.3 µM (active) and 32.2 µM (active).
`CC(C)(c1ccccc1)c1ccc(O)c(C(C)(C)c2ccccc2)c1` was tested, and the AC50 was 7.35 µM (active).
With `CCCCCCCCc1ccc(O)cc1` the AC50 was 36 µM (active).
With `O=C(O)C(F)(F)C(F)(F)C(F)(F)C(F)(F)C(F)(F)C(F)(F)C(F)(F)C(F)(F)C(F)(F)C(F)(F)F` the AC50 was 2.7 µM (active) and 47.2 µM (active).
`CC(C)(C)CC(C)(C)c1ccc(O)cc1` was tested, and the AC50 was 5.79 µM (active).
In the case of `CCC(C)(C)c1ccc(O)c(C(C)(C)CC)c1`, the AC50 is reported as 13.3 µM (active).
`CC1(C)CCC(Cc2ccc(Cl)cc2)C1(O)Cn1cncn1` (stereo not drawn) was tested, and the AC50 was 30.1 µM (active).

Source: PubChem BioAssay (EPA / NIEHS)
